These results are taken from the supplement of paper PMC9135407.

SMILES strings stand for the structures. Structures can show the parent of a compound that is named as a salt. About 620 (11%) of roughly 5,800 compounds showed activity. This is one part of a sample in which actives are shown more often than they occur. Unmarked numbers belong to inactive results.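 Rule for the calls: active = score above a cut-off or among the top three wells of a plate; in these data no inactive exceeds 0.85.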

The subject of this experiment is primary human hepatic stellate cells (donor 1). In words: scaled lipid accumulation score (0 = DMSO-like, 1 = nortriptyline-like); higher = stronger HSC inactivation (lipid re-accumulation), active = hit call of the paper. The note with it: 48 h.
Where [1] appears, read: library stock concentration: 1 mM.
Where [2] appears, read: library stock concentration: 10 mM.
[3] abbreviates: library stock concentration: 3.33 mM.

Regarding `CCCCC[C@](C)(O)/C=C/[C@H]1C(=O)C[C@H](O)[C@@H]1C/C=C\CCCC(=O)O` [15(S)-15-methyl Prostaglandin D2], under setting [1], the “scaled lipid accumulation score” value was no more than 0.
As for `COC1CCC(C(=O)c2ccc3nc4c(cc3c2)CCCO4)CC1` (stereo not given), under setting [2], the “scaled lipid accumulation score” value is no more than -0.001.
Turning to `NCC(O)c1ccc(O)c(O)c1` (stereo not given), under setting [2], the “scaled lipid accumulation score” value was no more than 0.
Still for that read-out and setting: in the case of `COC(=O)/C=C/c1cccc(N(Cc2ccc(-c3ccc(N(C)C)cc3)cc2)C(=O)C2CCCCC2)c1` [Fexaramine] it was 0.006.
`CC(NC(=O)Cc1cc(F)cc(F)c1)C(=O)NC1C(=O)N(C)c2ccccc2-c2ccccc21` (stereo not given): the “scaled lipid accumulation score” value by setting is: under setting [3], no more than 0; under setting [2], 0.235.
Turning to `N[C@@H](Cc1ccc(O)c(I)c1)C(=O)O` [3-Iodo-L-tyrosine], under setting [2], the “scaled lipid accumulation score” value was no more than -0.055.
On to `CCOC(=O)c1ccnc(C(=O)OCC)c1`, for which, under setting [1], the “scaled lipid accumulation score” value was no more than 0.
Take `CC/C=C\C/C=C\C/C=C\CCCCCCCCCC(=O)O` [Eicosatrienoic acid (20:3 n-3)]: under setting [1], the “scaled lipid accumulation score” value was 0.075.
As for `O=c1[nH]nc(Sc2ncc([N+](=O)[O-])s2)n1-c1ccc2c(c1)OCCO2`, the “scaled lipid accumulation score” value under setting [2] is 1.25 (active).
In the case of `O=C1NCCN1c1ncc([N+](=O)[O-])s1` [Niridazole], the “scaled lipid accumulation score” value was no more than 0.
As to `Nc1nnc(Sc2ncc([N+](=O)[O-])s2)s1`, the “scaled lipid accumulation score” value under setting [2] was 0.438.
For `CCCCC[C@H](O)/C=C/[C@@H]1[C@@H](CCCCCCCO)[C@@H](O)C[C@H]1O` [Prostaglandin F1.alpha. Alcohol], under setting [1], the “scaled lipid accumulation score” value is no more than 0.
The same measure, in the same setting: the same measure for `CCCCC(=O)Oc1ccccc1C(=O)O` [Valeroyl Salicylate]: no more than 0.
On to `CC[C@H](CO)Nc1nc(NCc2ccc(-c3ccccn3)cc2)c2ncn(C(C)C)c2n1` [CR8, (R)-Isomer], for which the “scaled lipid accumulation score” value under setting [3] was no more than 0.
In the case of `CCOC(=O)c1ncc2[nH]c3cccc(OC(C)C)c3c2c1C`, the “scaled lipid accumulation score” value under setting [2] is 0.014.
On the same count and under the same terms, in the case of `Cc1nc(N=Nc2cc(S(=O)(=O)O)c3cc([N+](=O)[O-])cc(S(=O)(=O)O)c3c2)c(COP(=O)(O)O)c(C=O)c1O` [PPNDS tetrasodium] it was 0.229.
Turning to `CCCNCC(O)COc1ccccc1C(=O)CCc1ccccc1` (stereo not given) [Propafenone], the “scaled lipid accumulation score” value (library stock concentration: 5.9 mM) is 0.566.
With `CCCNCC(O)COc1ccccc1C(=O)CCc1ccccc1` (stereo not given) [Propafenone HCl], the “scaled lipid accumulation score” value is, setting by setting: under setting [3], 0.241; under setting [2], 0.684.
Turning to `N#Cc1ccccc1OCC(O)CNCCNC(=O)Nc1ccccc1` (stereo not given), under setting [2], the “scaled lipid accumulation score” value was 0.135.
Same read-out and setting: in the case of `CCCNCC(O)COc1ccccc1C(=O)CCc1ccccc1` (stereo not given) [Rythmol] it was 0.811.
In the case of `CCCNCC(O)COc1ccccc1C(=O)CCc1ccccc1` (stereo not given) [Propafenone hydrochloride], the “scaled lipid accumulation score” value was 0.742. Also, the “scaled lipid accumulation score” value (library stock concentration: 5.3 mM) is 0.429. Moreover, the “scaled lipid accumulation score” value under setting [2] is 0.365.
`COCCNC(=O)COc1ccc(OCCNC[C@H](O)COc2ccccc2)cc1` [ZD 7114 hydrochloride]: under setting [2], the “scaled lipid accumulation score” value was 0.134.
Same read-out and setting: the same measure for `O=C(O)COc1ccc(OCCNC[C@H](O)COc2ccccc2)cc1` [ICI 215,001 hydrochloride]: 0.013; for `CCCNCC(O)COc1ccccc1C(=O)CCc1ccccc1.Cl` (stereo not given) [Propafenone hydrochloride]: 0.887 (active).
For `CC(C)ON(CC(=O)NO)S(=O)(=O)c1ccc(-c2ccccc2)cc1`, the “scaled lipid accumulation score” value under setting [1] was no more than 0.
For `O=C1NN(C(=O)Nc2ccc(Br)cc2)[C@@H](c2ccccc2)[C@@H]1c1ccccc1`, the “scaled lipid accumulation score” value under setting [2] is 0.026.
For the molecule `COc1ccc(-c2cc3c(C)nc(N)nc3n([C@H]3CC[C@H](OCCO)CC3)c2=O)cn1`, the “scaled lipid accumulation score” value reads like this: under setting [3], no more than 0; under setting [2], 0.45.
Regarding `COc1cccc(-c2cc(F)ccc2[C@H]2Cc3nc(N)nc(C)c3C(=O)N2)n1`, the “scaled lipid accumulation score” value under setting [2] was 0.937 (active).
In the case of `COc1cccc(-c2cc(F)ccc2C2Cc3nc(N)nc(C)c3C(=O)N2)n1` (stereo not given), the “scaled lipid accumulation score” value under setting [3] was 0.806.
For the molecule `Cc1ccsc1C(=CCCN1CCC[C@@H](C(=O)O)C1)c1sccc1C`, under setting [2], the “scaled lipid accumulation score” value is no more than 0.
For the molecule `O=C1N[C@@H]2[C@@H](O)[C@@H](O)[C@H](O)[C@@H](CO)N2C1=O` [Kifunensine], the “scaled lipid accumulation score” value under setting [1] was 0.034.
Regarding `CC(CCCCC(=O)Nc1ccc(C(F)(F)F)cc1)NCCc1cnc[nH]1` (stereo not given) [HTMT dimaleate], the “scaled lipid accumulation score” value under setting [2] was 0.519.
For `NC(=O)CCCSc1nc(N)nc(-c2c(Cl)cc3c4c(cccc24)COC3)n1`, the “scaled lipid accumulation score” value is, setting by setting: under setting [3], 0.86 (active); under setting [2], 0.886 (active).
Take `O=P(O)(O)OC1[C@H](O)[C@H](O)C(O)[C@H](O)[C@H]1O` (stereo partly drawn) [D-myo-Inositol-1-phosphate (sodium salt)]: the “scaled lipid accumulation score” value under setting [1] was 0.012.
Take `CCCCCCC=CCCCCCCCCCCOC(C)=O` [11-cis Vaccenyl Acetate]: the “scaled lipid accumulation score” value under setting [1] was no more than 0.
As for `Nc1nc(Nc2ccc(S(N)(=O)=O)cc2)nn1C(=S)Nc1c(F)cccc1F` [Cdk1/2 Inhibitor III], under setting [3], the “scaled lipid accumulation score” value was 0.782.
For `CCCCC/C=C\C[C@@H](O)/C=C/C=C\C/C=C\CCCC(=O)O`, the “scaled lipid accumulation score” value (library stock concentration: 100 uM) is no more than -0.021.
In the case of `CCc1cc2c(cc1CC)CC(NC[C@H](O)c1ccc(O)c3[nH]c(=O)ccc13)C2` [Indacaterol Maleate], under setting [3], the “scaled lipid accumulation score” value was 0.494.
For `CCc1cc2c(cc1CC)CC(NC[C@H](O)c1ccc(O)c3[nH]c(=O)ccc13)C2.O=C(O)C=CC(=O)O` [Indacaterol Maleate], under setting [2], the “scaled lipid accumulation score” value is 1.15 (active).
